Of roughly 7,900 targets only a part is listed; those with a hit were picked by preference. About 0.6% of all pairs of compound and target were hits.
Key:
Experiment in all cases: log2 fold change, soluble protein after heating vs DMSO (PISA); higher = thermal stabilisation; K562 cells, 10 uM, 30 min; active = over 0.2 and 3.5 SD of the protein, either way, in both replicates (recomputed)
[1] = compound: CS(=O)(=O)c1ccc(-c2cnc(N)c(C(=O)Nc3ccccc3)n2)cc1
In short: (§1)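 Soluble protein was quantified by TMTpro 16plex LC-MS/MS after channel sums were equalised. It was obtained as the supernatant after 21,000xg for 90 min from pooled aliquots of K562 cells (2×10^6 cells/mL, 10 μM compound, 30 min) heated for 3 min across 48°C-58°C and extracted in PBS with 0.5% NP-40 at 4°C. Thermal stability values are relative to control samples and come from duplicates. They are given as log2 fold changes.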

crizotinib = compound: C[C@@H](Oc1cc(-c2cnn(C3CCNCC3)c2)cnc1N)c1c(Cl)ccc(F)c1Cl [crizotinib]
In short: as §1

[2] = compound: C[C@@H]1COCCN1C2=NC(=NC(=C2)C3(CC3)S(=O)(=O)C)C4=C5C=CNC5=CC=C4
In short: as §1

[3] = compound: C[C@H](C1=CC=C(C=C1)C(=O)NC2=C3C=CNC3=NC=C2)N
In short: as §1

duvelisib = compound: C[C@H](Nc1ncnc2nc[nH]c12)c1cc2cccc(Cl)c2c(=O)n1-c1ccccc1 [duvelisib]
In short: as §1

gandotinib = compound: Cc1cc(Nc2cc(CN3CCOCC3)c3nc(C)c(Cc4ccc(Cl)cc4F)n3n2)n[nH]1 [gandotinib]
In short: as §1

tozasertib = compound: Cc1cc(Nc2cc(N3CCN(C)CC3)nc(Sc3ccc(NC(=O)C4CC4)cc3)n2)n[nH]1 [tozasertib]
In short: as §1

[4] = compound: Cc1cc(SCc2sc(-c3ccc(C(F)(F)F)cc3)nc2C)ccc1OCC(=O)O
In short: as §1

doramapimod = compound: Cc1ccc(-n2nc(C(C)(C)C)cc2NC(=O)Nc2ccc(OCCN3CCOCC3)c3ccccc23)cc1 [doramapimod]
In short: as §1

ispinesib = compound: Cc1ccc(C(=O)N(CCCN)[C@@H](c2nc3cc(Cl)ccc3c(=O)n2Cc2ccccc2)C(C)C)cc1 [ispinesib]
In short: as §1

bafetinib = compound: Cc1ccc(NC(=O)c2ccc(CN3CC[C@H](N(C)C)C3)c(C(F)(F)F)c2)cc1Nc1nccc(-c2cncnc2)n1 [bafetinib]
In short: as §1

[5] = compound: Cc1cccc(CC(=O)N2CCc3c2ccc(-c2cn(C)c4ncnc(N)c24)c3F)n1
In short: as §1

nilotinib = compound: Cc1cn(-c2cc(NC(=O)c3ccc(C)c(Nc4nccc(-c5cccnc5)n4)c3)cc(C(F)(F)F)c2)cn1 [nilotinib]
In short: as §1

[6] = compound: Cc1nc(Nc2n[nH]c3c2CN(C(=O)N[C@H](CN(C)C)c2ccccc2)C3(C)C)c2sccc2n1
In short: as §1

dasatinib = compound: Cc1nc(Nc2ncc(C(=O)Nc3c(C)cccc3Cl)s2)cc(N2CCN(CCO)CC2)n1 [dasatinib]
In short: as §1

[7] = compound: Cc1ncc(-c2ccnc(Nc3ccc(S(C)(=O)=O)cc3)n2)n1C(C)C
In short: as §1

[8] = compound: Cn1cc(-c2ccc3c(c2)CCN3C(=O)Cc2cccc(C(F)(F)F)c2)c2c(N)ncnc21
In short: as §1

[9] = compound: Cn1cc(-c2ccc3nnc(C(F)(F)c4ccc5ncccc5c4)n3n2)cn1
In short: as §1

tipifarnib = compound: Cn1cncc1[C@@](N)(c1ccc(Cl)cc1)c1ccc2c(c1)c(-c1cccc(Cl)c1)cc(=O)n2C [tipifarnib]
In short: as §1

mubritinib = compound: FC(F)(F)c1ccc(/C=C/c2nc(COc3ccc(CCCCn4ccnn4)cc3)co2)cc1 [mubritinib]
In short: as §1

Measured: log2 fold change

RPS13 (UniProt P62277)
inactive: [1] -0.053 | crizotinib 0.076 | [2] -0.548 | [3] 0.403 | duvelisib -0.201 | gandotinib 0.296 | tozasertib 0.021 | [4] -0.013 | doramapimod 0.247 | ispinesib -0.195 | bafetinib 0.342 | [5] 0 | nilotinib 0.017 | [6] 0.221 | dasatinib 0.088 | [7] -0.051 | [8] -0.237 | [9] -0.089 | tipifarnib 0.204 | mubritinib -0.184

RPS20 isoform 2 (UniProt P60866)
inactive: [1] -0.062 | crizotinib 0.013 | [2] -0.176 | [3] 0.174 | duvelisib -0.034 | gandotinib 0.129 | tozasertib 0.008 | [4] 0.004 | doramapimod 0.048 | ispinesib -0.066 | bafetinib 0.178 | [5] -0.005 | nilotinib -0.006 | [6] 0.223 | dasatinib 0.05 | [7] -0.071 | [8] -0.078 | [9] -0.008 | tipifarnib 0.094 | mubritinib -0.059

RB1CC1 (UniProt Q8TDY2)
inactive: [1] 0.062 | crizotinib 0.041 | [2] -0.006 | [3] 0.033 | duvelisib -0.006 | gandotinib 0.132 | tozasertib -0.013 | [4] 0.011 | doramapimod 0.037 | ispinesib -0.02 | bafetinib -0.037 | [5] 0.014 | nilotinib 0.009 | [6] 0.078 | dasatinib -0.103 | [7] -0.012 | [8] 0.029 | [9] 0.017 | tipifarnib -0.069 | mubritinib 0.026

RARS2 (UniProt Q5T160)
inactive: [1] -0.026 | crizotinib -0.016 | [2] 0.091 | [3] -0.021 | duvelisib 0.018 | gandotinib -0.075 | tozasertib 0.01 | [4] 0.019 | doramapimod -0.017 | ispinesib -0.033 | bafetinib -0.148 | [5] 0.104 | nilotinib -0.039 | [6] 0.019 | dasatinib -0.023 | [7] -0.006 | [8] 0.061 | [9] 0.012 | tipifarnib -0.008 | mubritinib 0.075

RPA3 (UniProt P35244)
inactive: [1] -0.044 | crizotinib 0.042 | [2] -0.162 | [3] -0.098 | duvelisib 0.043 | gandotinib 0.11 | tozasertib 0.053 | [4] 0.003 | doramapimod -0.054 | ispinesib 0.109 | bafetinib 0.023 | [5] 0.086 | nilotinib -0.034 | [6] -0.047 | dasatinib 0.016 | [7] 0.022 | [8] 0.105 | [9] -0.002 | tipifarnib 0.014 | mubritinib 0.024

RAD50 isoform 2 (UniProt Q92878)
Chain of UniProt Q92878 (Q92878 whole entry, looked up): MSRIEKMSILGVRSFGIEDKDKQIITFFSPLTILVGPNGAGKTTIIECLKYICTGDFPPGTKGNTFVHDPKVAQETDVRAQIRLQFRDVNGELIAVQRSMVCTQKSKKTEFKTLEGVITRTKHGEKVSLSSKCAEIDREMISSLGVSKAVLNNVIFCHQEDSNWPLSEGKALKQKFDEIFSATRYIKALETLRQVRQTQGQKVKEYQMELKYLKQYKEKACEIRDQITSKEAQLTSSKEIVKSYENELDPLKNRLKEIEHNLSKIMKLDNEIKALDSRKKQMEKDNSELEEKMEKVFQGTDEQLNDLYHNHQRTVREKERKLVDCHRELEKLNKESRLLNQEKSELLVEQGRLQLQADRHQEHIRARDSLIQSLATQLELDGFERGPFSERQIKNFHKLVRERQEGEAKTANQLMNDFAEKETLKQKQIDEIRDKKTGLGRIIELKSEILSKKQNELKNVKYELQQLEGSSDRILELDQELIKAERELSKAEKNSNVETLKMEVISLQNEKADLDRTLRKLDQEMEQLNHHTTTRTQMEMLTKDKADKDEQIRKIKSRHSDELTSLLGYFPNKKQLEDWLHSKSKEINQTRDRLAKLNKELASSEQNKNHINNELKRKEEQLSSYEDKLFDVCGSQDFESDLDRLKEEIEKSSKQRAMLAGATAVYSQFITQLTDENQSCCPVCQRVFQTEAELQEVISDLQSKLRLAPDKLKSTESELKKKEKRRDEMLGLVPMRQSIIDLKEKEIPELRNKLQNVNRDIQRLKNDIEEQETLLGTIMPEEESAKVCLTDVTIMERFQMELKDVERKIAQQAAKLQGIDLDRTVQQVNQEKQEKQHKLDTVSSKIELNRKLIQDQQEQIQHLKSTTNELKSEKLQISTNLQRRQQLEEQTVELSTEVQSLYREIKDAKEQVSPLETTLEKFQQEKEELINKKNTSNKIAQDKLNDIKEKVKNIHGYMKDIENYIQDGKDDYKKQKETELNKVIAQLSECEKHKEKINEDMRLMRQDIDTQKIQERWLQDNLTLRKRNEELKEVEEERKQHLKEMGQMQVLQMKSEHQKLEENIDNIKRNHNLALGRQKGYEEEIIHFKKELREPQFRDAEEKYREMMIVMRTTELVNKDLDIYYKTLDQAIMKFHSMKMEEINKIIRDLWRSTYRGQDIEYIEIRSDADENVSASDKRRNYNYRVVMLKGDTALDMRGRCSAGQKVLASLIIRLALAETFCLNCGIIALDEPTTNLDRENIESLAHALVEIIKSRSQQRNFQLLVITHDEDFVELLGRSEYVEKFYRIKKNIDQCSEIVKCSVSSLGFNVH
inactive: [1] 0.031 | crizotinib 0.064 | [2] 0.044 | [3] -0.039 | duvelisib 0.02 | gandotinib -0.017 | tozasertib 0.029 | [4] 0.021 | doramapimod -0.023 | ispinesib 0.033 | bafetinib -0.015 | [5] 0.009 | nilotinib -0.039 | [6] -0.112 | dasatinib -0.089 | [7] -0.016 | [8] 0.023 | [9] 0.042 | tipifarnib -0.017 | mubritinib 0.063

RPS16 (UniProt P62249)
inactive: [1] -0.107 | crizotinib 0 | [2] -0.353 | [3] 0.214 | duvelisib -0.118 | gandotinib 0.172 | tozasertib 0.021 | [4] -0.023 | doramapimod 0.055 | ispinesib -0.088 | bafetinib 0.279 | [5] -0.026 | nilotinib 0.07 | [6] 0.207 | dasatinib 0.053 | [7] -0.019 | [8] -0.078 | [9] -0.048 | tipifarnib 0.107 | mubritinib -0.066

SLC1A5 (UniProt Q15758)
Chain of UniProt Q15758 (Q15758 whole entry, looked up): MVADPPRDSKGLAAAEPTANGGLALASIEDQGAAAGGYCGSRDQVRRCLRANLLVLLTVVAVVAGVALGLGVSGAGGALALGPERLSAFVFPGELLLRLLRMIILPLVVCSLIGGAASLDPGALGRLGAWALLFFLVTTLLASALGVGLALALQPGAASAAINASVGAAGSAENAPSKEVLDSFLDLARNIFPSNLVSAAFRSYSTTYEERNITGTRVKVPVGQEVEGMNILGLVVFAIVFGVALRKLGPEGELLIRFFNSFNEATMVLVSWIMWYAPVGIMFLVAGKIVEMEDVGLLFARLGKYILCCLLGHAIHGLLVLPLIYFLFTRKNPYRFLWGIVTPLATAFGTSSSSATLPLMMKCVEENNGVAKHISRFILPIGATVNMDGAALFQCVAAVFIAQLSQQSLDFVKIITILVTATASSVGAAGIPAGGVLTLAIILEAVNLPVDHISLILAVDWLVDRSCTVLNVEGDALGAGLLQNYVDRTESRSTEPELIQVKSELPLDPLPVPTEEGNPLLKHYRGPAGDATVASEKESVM
inactive: [1] 0.026 | crizotinib 0.13 | [2] 0.072 | [3] -0.186 | duvelisib 0.044 | gandotinib -0.105 | tozasertib -0.064 | [4] -0.091 | doramapimod -0.007 | ispinesib 0.167 | bafetinib 0.041 | [5] 0.004 | nilotinib 0.067 | [6] 0.023 | dasatinib 0.023 | [7] 0.014 | [8] 0.035 | [9] -0.032 | tipifarnib 0.026 | mubritinib 0.052

ROCK2 (UniProt O75116)
Chain of UniProt O75116 (O75116 whole entry, looked up): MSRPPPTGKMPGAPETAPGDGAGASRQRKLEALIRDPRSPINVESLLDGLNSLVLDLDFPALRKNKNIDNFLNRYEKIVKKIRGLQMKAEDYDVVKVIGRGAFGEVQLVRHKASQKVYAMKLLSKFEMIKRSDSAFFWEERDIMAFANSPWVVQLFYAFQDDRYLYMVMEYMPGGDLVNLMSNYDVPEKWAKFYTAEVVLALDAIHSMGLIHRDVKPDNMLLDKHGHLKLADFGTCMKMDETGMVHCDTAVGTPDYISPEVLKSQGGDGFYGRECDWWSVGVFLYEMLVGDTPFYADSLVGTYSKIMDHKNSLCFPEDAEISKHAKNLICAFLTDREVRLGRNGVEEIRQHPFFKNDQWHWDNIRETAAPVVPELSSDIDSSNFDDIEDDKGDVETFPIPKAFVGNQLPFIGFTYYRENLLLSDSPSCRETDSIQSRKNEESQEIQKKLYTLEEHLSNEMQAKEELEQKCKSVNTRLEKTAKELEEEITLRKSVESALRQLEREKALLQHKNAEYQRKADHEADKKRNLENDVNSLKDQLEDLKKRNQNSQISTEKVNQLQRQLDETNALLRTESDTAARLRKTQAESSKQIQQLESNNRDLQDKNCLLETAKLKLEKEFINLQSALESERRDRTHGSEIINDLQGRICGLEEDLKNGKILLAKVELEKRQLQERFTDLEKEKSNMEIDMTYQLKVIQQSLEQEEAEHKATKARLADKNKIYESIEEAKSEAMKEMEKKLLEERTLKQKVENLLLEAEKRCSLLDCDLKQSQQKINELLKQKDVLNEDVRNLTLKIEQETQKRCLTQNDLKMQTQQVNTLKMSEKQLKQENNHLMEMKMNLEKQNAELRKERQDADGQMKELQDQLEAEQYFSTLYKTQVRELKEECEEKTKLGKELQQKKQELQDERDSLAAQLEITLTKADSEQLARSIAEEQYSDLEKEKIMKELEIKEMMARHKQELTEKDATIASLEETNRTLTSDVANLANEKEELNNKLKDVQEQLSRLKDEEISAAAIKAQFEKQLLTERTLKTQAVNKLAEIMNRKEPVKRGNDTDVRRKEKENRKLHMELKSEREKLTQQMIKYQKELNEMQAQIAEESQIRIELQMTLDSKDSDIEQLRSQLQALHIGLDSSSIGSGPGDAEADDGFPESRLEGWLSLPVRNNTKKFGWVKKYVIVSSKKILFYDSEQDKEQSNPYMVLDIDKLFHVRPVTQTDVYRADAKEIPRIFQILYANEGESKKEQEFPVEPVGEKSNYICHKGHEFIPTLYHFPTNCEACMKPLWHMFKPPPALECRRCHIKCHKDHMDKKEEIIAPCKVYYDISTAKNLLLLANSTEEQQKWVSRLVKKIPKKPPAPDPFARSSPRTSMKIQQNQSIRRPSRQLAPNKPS
active: [3] 0.392
inactive: [1] 0.033 | crizotinib -0.041 | [2] 0.026 | duvelisib 0.025 | gandotinib -0.049 | tozasertib -0.035 | [4] 0.004 | doramapimod 0.007 | ispinesib -0.049 | bafetinib -0.033 | [5] -0.006 | nilotinib -0.05 | [6] -0.202 | dasatinib -0.064 | [7] 0.009 | [8] -0.091 | [9] 0.014 | tipifarnib -0.008 | mubritinib 0.013

SAMD4B (UniProt Q5PRF9)
inactive: [1] -0.102 | [2] -0.036 | [3] 0.009 | duvelisib -0.067 | gandotinib -0.135 | tozasertib -0.154 | [4] 0.029 | doramapimod 0.073 | ispinesib -0.082 | bafetinib -0.436 | [5] 0.125 | nilotinib -0.167 | [6] -0.312 | dasatinib -0.296 | [7] 0.002 | [8] -0.072 | [9] -0.042 | tipifarnib 0.09
active: crizotinib -0.527

RAC3 (UniProt P60763)
active: doramapimod 0.262
inactive: [1] 0.074 | crizotinib 0.097 | [2] 0.073 | [3] -0.027 | duvelisib 0.145 | gandotinib 0 | tozasertib -0.086 | [4] 0.005 | ispinesib -0.013 | bafetinib 0.015 | [5] -0.221 | nilotinib 0.03 | [6] 0.036 | dasatinib -0.169 | [7] -0.016 | [8] 0.107 | [9] 0.064 | tipifarnib 0.03 | mubritinib -0.008

RPS18 (UniProt P62269)
inactive: [1] -0.022 | crizotinib 0.033 | [2] -0.244 | [3] 0.222 | duvelisib -0.076 | gandotinib 0.129 | tozasertib 0.016 | [4] -0.002 | doramapimod 0.105 | ispinesib -0.074 | bafetinib 0.214 | [5] -0.015 | nilotinib -0.001 | [6] 0.198 | dasatinib 0.069 | [7] -0.054 | [8] -0.088 | [9] -0.001 | tipifarnib 0.031 | mubritinib -0.022

SLC19A1 (UniProt P41440)
inactive: [1] -0.097 | crizotinib 0.086 | [2] 0.041 | [3] -0.088 | duvelisib 0.135 | gandotinib -0.107 | tozasertib -0.04 | [4] 0.012 | doramapimod -0.037 | ispinesib 0.083 | bafetinib 0.11 | [5] 0.039 | nilotinib 0.01 | [6] 0.012 | dasatinib 0.024 | [7] 0.026 | [8] 0.103 | [9] -0.026 | tipifarnib 0.051 | mubritinib 0.074

SAFB2 (UniProt Q14151)
Chain of UniProt Q14151 (Q14151 whole entry, looked up): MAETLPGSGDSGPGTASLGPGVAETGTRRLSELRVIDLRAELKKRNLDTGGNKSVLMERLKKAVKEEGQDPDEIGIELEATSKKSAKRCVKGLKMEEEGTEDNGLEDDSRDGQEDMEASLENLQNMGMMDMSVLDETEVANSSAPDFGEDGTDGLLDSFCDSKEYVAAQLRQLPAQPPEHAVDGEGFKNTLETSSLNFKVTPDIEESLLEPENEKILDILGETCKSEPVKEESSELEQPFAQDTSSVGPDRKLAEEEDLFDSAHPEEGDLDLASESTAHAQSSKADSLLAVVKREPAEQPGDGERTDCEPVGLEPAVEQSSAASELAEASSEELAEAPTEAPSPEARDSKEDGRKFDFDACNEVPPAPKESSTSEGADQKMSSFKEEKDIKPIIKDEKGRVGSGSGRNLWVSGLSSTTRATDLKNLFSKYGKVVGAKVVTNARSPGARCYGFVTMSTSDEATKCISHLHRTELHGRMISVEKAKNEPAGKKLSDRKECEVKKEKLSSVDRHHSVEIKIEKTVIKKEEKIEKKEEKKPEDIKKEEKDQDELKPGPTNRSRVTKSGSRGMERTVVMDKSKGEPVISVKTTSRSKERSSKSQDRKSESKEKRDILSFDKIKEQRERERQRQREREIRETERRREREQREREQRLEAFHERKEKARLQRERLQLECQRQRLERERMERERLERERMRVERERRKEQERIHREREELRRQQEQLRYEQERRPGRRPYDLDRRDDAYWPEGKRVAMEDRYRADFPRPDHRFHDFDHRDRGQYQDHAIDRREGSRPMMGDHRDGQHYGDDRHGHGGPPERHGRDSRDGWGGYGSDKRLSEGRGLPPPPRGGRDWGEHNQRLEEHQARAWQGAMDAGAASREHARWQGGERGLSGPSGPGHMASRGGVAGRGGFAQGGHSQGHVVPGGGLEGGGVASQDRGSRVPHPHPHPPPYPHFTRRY
inactive: [1] -0.079 | crizotinib -0.016 | [2] -0.316 | [3] 0.164 | duvelisib -0.155 | gandotinib 0.184 | tozasertib -0.027 | [4] 0.006 | doramapimod 0.089 | ispinesib -0.043 | bafetinib 0.17 | [5] -0.018 | nilotinib -0.016 | [6] 0.117 | dasatinib 0.183 | [7] -0.054 | [8] -0.135 | [9] -0.058 | tipifarnib 0.085 | mubritinib -0.077

SIDT2 isoform 2 (UniProt Q8NBJ9)
Chain of UniProt Q8NBJ9 (Q8NBJ9 whole entry, looked up): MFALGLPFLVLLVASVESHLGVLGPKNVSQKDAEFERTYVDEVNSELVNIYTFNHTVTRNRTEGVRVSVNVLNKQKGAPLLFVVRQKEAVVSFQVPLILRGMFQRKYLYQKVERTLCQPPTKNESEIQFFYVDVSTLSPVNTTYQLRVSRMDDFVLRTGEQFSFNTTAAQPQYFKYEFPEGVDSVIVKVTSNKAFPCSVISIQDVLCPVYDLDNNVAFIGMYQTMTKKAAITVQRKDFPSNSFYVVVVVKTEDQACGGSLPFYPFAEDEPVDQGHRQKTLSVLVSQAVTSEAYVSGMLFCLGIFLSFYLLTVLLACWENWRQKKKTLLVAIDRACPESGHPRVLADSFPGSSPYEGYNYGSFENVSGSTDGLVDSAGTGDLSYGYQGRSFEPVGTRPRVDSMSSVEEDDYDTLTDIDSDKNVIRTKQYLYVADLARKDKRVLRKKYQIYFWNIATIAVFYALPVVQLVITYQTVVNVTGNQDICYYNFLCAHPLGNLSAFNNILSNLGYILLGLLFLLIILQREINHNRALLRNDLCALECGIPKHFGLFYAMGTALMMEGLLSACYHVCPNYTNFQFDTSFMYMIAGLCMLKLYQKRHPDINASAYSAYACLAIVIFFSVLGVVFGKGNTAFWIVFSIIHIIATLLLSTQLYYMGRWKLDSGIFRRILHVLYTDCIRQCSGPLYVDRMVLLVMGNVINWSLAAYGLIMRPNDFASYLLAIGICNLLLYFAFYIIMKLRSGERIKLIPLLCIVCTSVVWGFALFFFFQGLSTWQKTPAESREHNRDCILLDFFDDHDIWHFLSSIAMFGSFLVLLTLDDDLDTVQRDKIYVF
inactive: [1] 0.132 | crizotinib -0.026 | [2] -0.017 | [3] -0.004 | duvelisib 0.059 | gandotinib 0.006 | tozasertib 0.004 | [4] -0.186 | doramapimod 0.254 | ispinesib -0.143 | bafetinib -0.24 | [5] -0.025 | nilotinib -0.005 | [6] 0.104 | dasatinib 0.041 | [7] 0.025 | [8] -0.003 | [9] 0.038 | tipifarnib 0.073 | mubritinib -0.001

RAVER1 (UniProt E9PAU2)
inactive: [1] 0.061 | crizotinib 0.049 | [2] 0.188 | [3] -0.381 | duvelisib 0.066 | gandotinib -0.091 | tozasertib 0.264 | [4] 0.132 | doramapimod 0.002 | ispinesib -0.171 | bafetinib -0.155 | [5] 0 | nilotinib -0.091 | [6] -0.319 | dasatinib -0.309 | [7] -0.299 | [8] 0.155 | [9] 0.011 | tipifarnib -0.351 | mubritinib 0.134

From the supplement of paper PMC10849652
